Reference: publication PMC7862700, “An all-to-all approach to the identification of sequence-specific readers for epigenetic DNA modifications on cytosine”

What was measured:
Test in all cases: DAPPL (digital affinity profiling via proximity ligation, sequencing); 10 mM Tris-HCl pH 7.5, 50 mM NaCl, 1 mM DTT, 4% glycerol, room temperature, 30 min; GST-TFs on glutathione beads, 16-mer random dsDNA library, 0.1% formaldehyde crosslink after washing; high values mean tight binding
Conditions in all cases: protein: recombinant; tags: N-terminal GST; dsDNA, one strand shown
FEV = biological target: T1, FEV (Homo sapiens, UniProt Q99581 1-238)
T1 sequence: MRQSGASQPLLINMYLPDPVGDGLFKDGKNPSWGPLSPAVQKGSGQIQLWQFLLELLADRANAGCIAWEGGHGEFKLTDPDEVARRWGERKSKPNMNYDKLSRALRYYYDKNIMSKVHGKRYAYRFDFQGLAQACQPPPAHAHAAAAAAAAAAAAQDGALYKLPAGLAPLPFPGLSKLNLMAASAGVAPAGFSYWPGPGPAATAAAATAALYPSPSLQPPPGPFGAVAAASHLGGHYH
Summary of the method: (§1)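 Binding signal is given per hexamer as its read frequency for a factor divided by its frequency in the tag-only sample. GST-fused human transcription factors were expressed in yeast, captured on glutathione beads, barcoded with DNA and pooled with that sample, then incubated with 200 nmole of a 16-mer random double-stranded DNA library in Tris/NaCl/DTT/glycerol buffer for 30 min at room temperature. The pools were then washed, crosslinked, proximity-ligated, amplified by PCR and sequenced on an Illumina NextSeq500.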

ETV5 = ETV5 (Homo sapiens, UniProt P41161 1-510)
Summary of the method: as §1

SPIC = biological target: T2, SPIC (Homo sapiens, UniProt Q8N5J4 1-248)
T2 sequence: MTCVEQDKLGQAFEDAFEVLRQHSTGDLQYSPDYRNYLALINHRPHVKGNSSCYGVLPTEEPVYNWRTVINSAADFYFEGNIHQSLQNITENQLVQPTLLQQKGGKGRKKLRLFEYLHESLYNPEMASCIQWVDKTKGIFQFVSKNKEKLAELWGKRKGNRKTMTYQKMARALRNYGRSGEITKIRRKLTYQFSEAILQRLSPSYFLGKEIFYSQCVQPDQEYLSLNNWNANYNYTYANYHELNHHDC
Summary of the method: as §1

ELF4 = ELF4 (Homo sapiens, UniProt Q99607 1-663)
Summary of the method: as §1

ELK4 = biological target: T3, ELK4 (Homo sapiens, UniProt P28324-2 1-405)
T3 sequence: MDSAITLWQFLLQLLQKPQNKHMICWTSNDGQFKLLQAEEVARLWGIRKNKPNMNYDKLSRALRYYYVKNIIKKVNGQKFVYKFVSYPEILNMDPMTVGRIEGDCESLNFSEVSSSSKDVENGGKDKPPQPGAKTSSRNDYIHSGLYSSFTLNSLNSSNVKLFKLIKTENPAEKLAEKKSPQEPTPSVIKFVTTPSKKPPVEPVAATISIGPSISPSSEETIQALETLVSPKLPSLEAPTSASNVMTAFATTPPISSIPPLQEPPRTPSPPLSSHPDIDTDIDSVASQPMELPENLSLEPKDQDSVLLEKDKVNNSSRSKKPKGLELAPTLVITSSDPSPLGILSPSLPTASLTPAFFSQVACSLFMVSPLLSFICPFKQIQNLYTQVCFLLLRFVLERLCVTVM
Summary of the method: as §1

ETV2 = biological target: T4, ETV2 (Homo sapiens, UniProt O00321 1-342)
T4 sequence: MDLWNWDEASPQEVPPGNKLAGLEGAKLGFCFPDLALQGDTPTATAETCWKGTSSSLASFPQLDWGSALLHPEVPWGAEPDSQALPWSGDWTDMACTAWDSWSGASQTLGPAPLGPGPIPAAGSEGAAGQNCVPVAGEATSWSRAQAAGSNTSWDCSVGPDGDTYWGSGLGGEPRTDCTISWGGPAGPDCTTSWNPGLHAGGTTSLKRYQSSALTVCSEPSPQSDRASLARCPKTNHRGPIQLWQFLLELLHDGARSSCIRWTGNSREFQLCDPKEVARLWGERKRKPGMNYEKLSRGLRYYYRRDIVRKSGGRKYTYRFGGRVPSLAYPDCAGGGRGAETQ
Summary of the method: as §1

ELF3 = biological target: T5, ELF3 (Homo sapiens, UniProt P78545 1-371)
T5 sequence: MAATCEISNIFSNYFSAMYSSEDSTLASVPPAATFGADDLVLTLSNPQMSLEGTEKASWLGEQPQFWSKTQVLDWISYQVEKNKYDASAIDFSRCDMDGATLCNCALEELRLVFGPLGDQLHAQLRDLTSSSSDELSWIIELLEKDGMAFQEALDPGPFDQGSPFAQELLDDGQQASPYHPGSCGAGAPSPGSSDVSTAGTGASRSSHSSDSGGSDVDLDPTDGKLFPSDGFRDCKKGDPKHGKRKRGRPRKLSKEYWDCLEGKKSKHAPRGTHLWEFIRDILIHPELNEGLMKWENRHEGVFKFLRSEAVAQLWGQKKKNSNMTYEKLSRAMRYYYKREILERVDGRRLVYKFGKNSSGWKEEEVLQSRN
Summary of the method: as §1

ETV1 = ETV1 (Homo sapiens, UniProt P50549 1-477)
Summary of the method: as §1

ERF = biological target: T6, ERF (Homo sapiens, UniProt P50548 1-548)
T6 sequence: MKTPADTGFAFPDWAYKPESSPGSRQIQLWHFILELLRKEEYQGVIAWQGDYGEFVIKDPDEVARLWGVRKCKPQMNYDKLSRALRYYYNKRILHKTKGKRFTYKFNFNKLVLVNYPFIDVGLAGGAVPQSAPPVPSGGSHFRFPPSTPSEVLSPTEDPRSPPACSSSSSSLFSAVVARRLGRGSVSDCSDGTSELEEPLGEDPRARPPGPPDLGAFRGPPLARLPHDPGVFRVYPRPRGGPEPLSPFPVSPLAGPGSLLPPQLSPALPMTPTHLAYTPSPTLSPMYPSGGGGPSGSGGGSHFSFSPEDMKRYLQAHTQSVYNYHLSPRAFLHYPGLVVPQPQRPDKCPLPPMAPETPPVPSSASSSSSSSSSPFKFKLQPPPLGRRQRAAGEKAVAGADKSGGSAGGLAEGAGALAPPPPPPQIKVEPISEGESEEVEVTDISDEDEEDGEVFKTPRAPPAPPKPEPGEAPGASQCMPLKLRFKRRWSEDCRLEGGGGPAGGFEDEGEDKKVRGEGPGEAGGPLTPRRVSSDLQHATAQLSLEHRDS
Summary of the method: as §1

ETV3L = biological target: T7, ETV3L (Homo sapiens, UniProt Q6ZN32 1-361)
T7 sequence: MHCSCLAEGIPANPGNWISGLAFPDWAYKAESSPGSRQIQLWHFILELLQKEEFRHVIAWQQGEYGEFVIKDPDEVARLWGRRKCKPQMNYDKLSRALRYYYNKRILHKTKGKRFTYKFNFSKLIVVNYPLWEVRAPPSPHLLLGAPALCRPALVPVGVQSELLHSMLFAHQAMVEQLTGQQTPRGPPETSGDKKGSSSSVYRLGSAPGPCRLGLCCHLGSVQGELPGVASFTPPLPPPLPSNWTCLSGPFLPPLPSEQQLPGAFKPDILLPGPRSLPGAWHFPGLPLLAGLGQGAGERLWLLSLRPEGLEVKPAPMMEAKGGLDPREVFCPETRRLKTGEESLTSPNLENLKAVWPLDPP
Summary of the method: as §1

ETS2 = biological target: T8, ETS2 (Homo sapiens, UniProt P15036 1-469)
T8 sequence: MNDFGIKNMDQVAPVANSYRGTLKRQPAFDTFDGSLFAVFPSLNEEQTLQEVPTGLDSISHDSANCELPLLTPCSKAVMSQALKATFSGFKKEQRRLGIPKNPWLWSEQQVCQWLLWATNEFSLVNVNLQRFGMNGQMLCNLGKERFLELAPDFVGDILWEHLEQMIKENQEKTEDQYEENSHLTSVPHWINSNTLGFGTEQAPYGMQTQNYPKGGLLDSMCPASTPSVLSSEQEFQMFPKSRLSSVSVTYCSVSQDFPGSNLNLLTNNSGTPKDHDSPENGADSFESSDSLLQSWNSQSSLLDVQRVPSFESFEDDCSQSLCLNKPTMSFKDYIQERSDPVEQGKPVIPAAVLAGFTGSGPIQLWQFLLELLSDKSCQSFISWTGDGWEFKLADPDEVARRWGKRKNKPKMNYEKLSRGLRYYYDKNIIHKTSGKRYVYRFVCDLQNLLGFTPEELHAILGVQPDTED
Summary of the method: as §1

SPDEF = biological target: T9, SPDEF (Homo sapiens, UniProt O95238 1-335)
T9 sequence: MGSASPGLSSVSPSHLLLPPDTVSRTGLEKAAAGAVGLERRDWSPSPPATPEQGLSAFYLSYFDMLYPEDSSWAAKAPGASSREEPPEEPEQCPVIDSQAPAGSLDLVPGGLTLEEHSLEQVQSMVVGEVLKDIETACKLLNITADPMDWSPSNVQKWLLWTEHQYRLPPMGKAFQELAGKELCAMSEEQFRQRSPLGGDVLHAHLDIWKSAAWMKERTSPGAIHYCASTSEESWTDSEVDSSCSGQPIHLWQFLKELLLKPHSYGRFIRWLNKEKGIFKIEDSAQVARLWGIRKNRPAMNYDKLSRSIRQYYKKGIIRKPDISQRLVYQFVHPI
Summary of the method: as §1

ETV7 = biological target: T10, ETV7 (Homo sapiens, UniProt Q9Y603 1-341)
T10 sequence: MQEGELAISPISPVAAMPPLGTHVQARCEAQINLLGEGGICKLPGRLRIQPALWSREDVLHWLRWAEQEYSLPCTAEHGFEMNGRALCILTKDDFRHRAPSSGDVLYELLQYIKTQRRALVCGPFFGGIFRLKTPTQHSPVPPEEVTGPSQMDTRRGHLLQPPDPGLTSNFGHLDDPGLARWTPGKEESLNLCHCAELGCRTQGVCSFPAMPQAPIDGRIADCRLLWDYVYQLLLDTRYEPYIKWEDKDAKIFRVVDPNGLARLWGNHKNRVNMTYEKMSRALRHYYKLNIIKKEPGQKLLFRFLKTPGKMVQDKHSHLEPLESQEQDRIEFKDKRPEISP
Summary of the method: as §1

ELF5 = biological target: T11, ELF5 (Homo sapiens, UniProt Q9UKW6-2 1-255)
T11 sequence: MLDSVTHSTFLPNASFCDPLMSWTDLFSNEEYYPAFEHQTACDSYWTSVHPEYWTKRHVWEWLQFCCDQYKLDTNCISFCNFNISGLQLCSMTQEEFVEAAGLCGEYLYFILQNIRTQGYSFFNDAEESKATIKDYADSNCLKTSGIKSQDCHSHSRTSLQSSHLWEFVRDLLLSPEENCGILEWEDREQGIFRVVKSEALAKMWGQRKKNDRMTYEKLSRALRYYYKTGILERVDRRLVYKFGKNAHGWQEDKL
Summary of the method: as §1

ETV3 = biological target: T12, ETV3 (Homo sapiens, UniProt P41162-2 1-143)
T12 sequence: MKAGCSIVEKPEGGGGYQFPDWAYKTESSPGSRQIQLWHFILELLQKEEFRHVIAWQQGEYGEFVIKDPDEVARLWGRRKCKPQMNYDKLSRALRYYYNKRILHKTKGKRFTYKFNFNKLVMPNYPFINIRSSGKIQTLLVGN
Summary of the method: as §1

ETV6 = ETV6 (Homo sapiens, UniProt P41212 1-452)
Summary of the method: as §1

ETV5, sequence (P41161 whole entry): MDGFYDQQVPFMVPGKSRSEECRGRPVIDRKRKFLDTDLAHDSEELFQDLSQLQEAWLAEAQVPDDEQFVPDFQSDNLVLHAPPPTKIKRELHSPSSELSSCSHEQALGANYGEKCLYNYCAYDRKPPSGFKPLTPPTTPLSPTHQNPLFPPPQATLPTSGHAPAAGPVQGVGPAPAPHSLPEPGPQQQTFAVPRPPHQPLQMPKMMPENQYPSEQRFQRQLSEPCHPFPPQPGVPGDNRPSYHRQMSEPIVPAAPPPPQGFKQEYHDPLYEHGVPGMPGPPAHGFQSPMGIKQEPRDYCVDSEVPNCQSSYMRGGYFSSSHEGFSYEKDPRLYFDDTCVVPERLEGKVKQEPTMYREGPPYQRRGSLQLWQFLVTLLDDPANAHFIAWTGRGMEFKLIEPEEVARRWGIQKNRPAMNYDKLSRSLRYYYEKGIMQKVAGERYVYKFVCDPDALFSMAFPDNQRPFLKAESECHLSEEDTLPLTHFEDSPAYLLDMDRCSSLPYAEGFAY
ETV1, sequence (P50549 whole entry): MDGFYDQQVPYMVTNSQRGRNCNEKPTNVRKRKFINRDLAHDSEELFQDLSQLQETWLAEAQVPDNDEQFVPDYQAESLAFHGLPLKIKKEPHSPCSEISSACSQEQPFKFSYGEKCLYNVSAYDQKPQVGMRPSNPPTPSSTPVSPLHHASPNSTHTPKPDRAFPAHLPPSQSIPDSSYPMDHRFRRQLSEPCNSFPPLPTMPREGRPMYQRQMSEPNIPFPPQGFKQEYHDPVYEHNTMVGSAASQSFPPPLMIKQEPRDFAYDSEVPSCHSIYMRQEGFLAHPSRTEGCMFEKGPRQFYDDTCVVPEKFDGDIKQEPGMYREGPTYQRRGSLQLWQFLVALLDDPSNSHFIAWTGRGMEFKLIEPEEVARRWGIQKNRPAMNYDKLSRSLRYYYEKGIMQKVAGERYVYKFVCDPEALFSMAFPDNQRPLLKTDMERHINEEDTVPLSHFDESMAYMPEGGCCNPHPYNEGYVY
ETV6, sequence (P41212 whole entry): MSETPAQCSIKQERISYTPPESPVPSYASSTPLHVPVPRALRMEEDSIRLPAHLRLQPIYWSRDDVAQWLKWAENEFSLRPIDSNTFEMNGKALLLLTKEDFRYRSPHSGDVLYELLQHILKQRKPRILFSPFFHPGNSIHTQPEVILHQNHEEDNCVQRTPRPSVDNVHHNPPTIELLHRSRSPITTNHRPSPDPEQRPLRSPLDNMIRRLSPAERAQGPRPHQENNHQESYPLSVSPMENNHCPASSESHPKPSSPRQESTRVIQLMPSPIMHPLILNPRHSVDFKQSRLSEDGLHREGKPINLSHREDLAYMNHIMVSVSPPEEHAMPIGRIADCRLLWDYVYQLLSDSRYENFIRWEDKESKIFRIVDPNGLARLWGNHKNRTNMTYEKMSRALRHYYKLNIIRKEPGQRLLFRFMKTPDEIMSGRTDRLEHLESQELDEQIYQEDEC
ELF4, sequence (Q99607 whole entry): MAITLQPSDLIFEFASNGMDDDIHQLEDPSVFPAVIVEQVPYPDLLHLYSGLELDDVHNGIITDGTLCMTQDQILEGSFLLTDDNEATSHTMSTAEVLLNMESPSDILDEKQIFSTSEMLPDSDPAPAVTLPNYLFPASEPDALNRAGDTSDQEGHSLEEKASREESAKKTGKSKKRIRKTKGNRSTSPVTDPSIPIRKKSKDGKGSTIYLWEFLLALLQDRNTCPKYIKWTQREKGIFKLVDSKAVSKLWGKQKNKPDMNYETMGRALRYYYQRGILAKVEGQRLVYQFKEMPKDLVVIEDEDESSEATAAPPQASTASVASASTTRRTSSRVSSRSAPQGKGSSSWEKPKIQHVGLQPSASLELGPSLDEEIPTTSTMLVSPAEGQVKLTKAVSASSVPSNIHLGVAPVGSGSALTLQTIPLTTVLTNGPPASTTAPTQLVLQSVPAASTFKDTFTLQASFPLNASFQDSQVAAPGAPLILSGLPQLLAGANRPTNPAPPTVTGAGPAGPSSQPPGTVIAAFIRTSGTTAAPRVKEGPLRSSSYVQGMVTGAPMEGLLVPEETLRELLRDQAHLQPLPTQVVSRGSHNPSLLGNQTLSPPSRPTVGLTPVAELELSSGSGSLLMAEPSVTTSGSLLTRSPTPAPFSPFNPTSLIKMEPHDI

Row | Sequence | binding signal (FEV) | binding signal (ETV5) | binding signal (SPIC) | binding signal (ELF4) | binding signal (ELK4) | binding signal (ETV2) | binding signal (ELF3) | binding signal (ETV1) | binding signal (ERF) | binding signal (ETV3L) | binding signal (ETS2) | binding signal (SPDEF) | binding signal (ETV7) | binding signal (ELF5) | binding signal (ETV3) | binding signal (ETV6)
1 | AAGTGC | 1.32 fold enrichment (6-mer frequency, TF over GST control) | 1.33 fold enrichment (6-mer frequency, TF over GST control) | 1.5 fold enrichment (6-mer frequency, TF over GST control) | 1.29 fold enrichment (6-mer frequency, TF over GST control) | 1.21 fold enrichment (6-mer frequency, TF over GST control) | 1.35 fold enrichment (6-mer frequency, TF over GST control) | 1.33 fold enrichment (6-mer frequency, TF over GST control) | 1.25 fold enrichment (6-mer frequency, TF over GST control) | 1.22 fold enrichment (6-mer frequency, TF over GST control) | 1.2 fold enrichment (6-mer frequency, TF over GST control) | 1.23 fold enrichment (6-mer frequency, TF over GST control) | 1.26 fold enrichment (6-mer frequency, TF over GST control) | 1.32 fold enrichment (6-mer frequency, TF over GST control) | 1.29 fold enrichment (6-mer frequency, TF over GST control) | 1.39 fold enrichment (6-mer frequency, TF over GST control) | 1.36 fold enrichment (6-mer frequency, TF over GST control)
2 | CCTGTG | 1.11 fold enrichment (6-mer frequency, TF over GST control) | 1.07 fold enrichment (6-mer frequency, TF over GST control) | 1.32 fold enrichment (6-mer frequency, TF over GST control) | 1.11 fold enrichment (6-mer frequency, TF over GST control) | 1.22 fold enrichment (6-mer frequency, TF over GST control) | 1.11 fold enrichment (6-mer frequency, TF over GST control) | 1 fold enrichment (6-mer frequency, TF over GST control) | 1.12 fold enrichment (6-mer frequency, TF over GST control) | 1.08 fold enrichment (6-mer frequency, TF over GST control) | 1.02 fold enrichment (6-mer frequency, TF over GST control) | 1.03 fold enrichment (6-mer frequency, TF over GST control) | 1.02 fold enrichment (6-mer frequency, TF over GST control) | 1.07 fold enrichment (6-mer frequency, TF over GST control) | 1.06 fold enrichment (6-mer frequency, TF over GST control) | 1.07 fold enrichment (6-mer frequency, TF over GST control) | 1.06 fold enrichment (6-mer frequency, TF over GST control)
